Side scatter shift data for 38 compounds are collected here from PubChem BioAssay AID1069 (NMMLSC, 2008).

Molecules are shown by their SMILES. Calls of active or inactive are those of the source.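 Rule for the calls: active = high combined rank on largest and smallest cell-count-weighted shift across three tests, rank score above 45, floors 50 and 25 (some results past the limit were not filed as active); inactive = the rest.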

The nature of this experiment: activators of LNCaP cell differentiation, retest, confirmation, side scatter shift, flow cytometry (AID 1069).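 Note: LNCaP human prostate cancer cells in low-serum medium with charcoal-stripped FBS; percent of cells with raised granularity gated so DMSO controls show 10%.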 The following applies: 4 d, stronger effect = higher value.

In the case of `CCOc1ccc(C(=O)Nc2ccc(Cl)cn2)cc1Cl`, the side scatter shift is 22% (inactive) (at 100 µM) and 2.75% (side scatter shift, at 10 µM).

As to `Cc1nc(NCCNC(=O)c2ccco2)c2c(C)c(C)sc2n1`, the side scatter shift (at 100 µM) was 24.1% (inactive) and the side scatter shift (side scatter shift, at 10 µM) is 4.2%.

In the case of `CCOC(=O)N1CCN(C(=O)CCc2c(C)nc3c(c(C)nn3-c3ccc(C)c(C)c3)c2C)CC1`, the side scatter shift was 0% (inactive) (at 100 µM) and 6.6% (side scatter shift, at 10 µM).

On to `Cc1ccc(C)c(N2CCN(CCCNC(=O)Cn3cc4c(n3)CCC(C)C4)CC2)c1` (stereo unspecified), for which the side scatter shift (at 100 µM) is 20% (inactive) and the side scatter shift (side scatter shift, at 10 µM) worked out at 25.6%.

In the case of `CCOC(=O)N1CCN(C(=O)Cc2ccc(-n3c(=O)[nH]c4ccccc4c3=O)cc2)CC1`, the side scatter shift (at 100 µM) is 6.3% (inactive) and the side scatter shift (side scatter shift, at 10 µM) came out at 2.6%.

On to `CN1CCN(c2oc(COc3ccc(-c4ccccc4)cc3)nc2C#N)CC1`, for which the side scatter shift is 40% (inactive) (at 100 µM) and 10.8% (side scatter shift, at 10 µM).

As to `Nc1ccccc1NC(=O)c1ccccc1N`, the side scatter shift (at 100 µM) was 5.9% (inactive) and the side scatter shift (side scatter shift, at 10 µM) was 2.1%.

Take `CC1=C(n2nnc3ccccc32)C(c2ccccc2)C(C#N)=C(N)O1` (stereo unspecified): the side scatter shift (at 100 µM) is 26% (inactive) and the side scatter shift (side scatter shift, at 10 µM) was 6.4%.

In the case of `COc1ccc(Cc2noc(-c3ccc(C)cc3)n2)cc1`, the side scatter shift is 21.4% (inactive) (at 100 µM) and 10.1% (side scatter shift, at 10 µM).

For the compound `CCOC(=O)c1[nH]c(C)c(C(=O)NC2CCCCCC2)c1C`, the side scatter shift runs as follows: (at 100 µM) 4.8% (inactive); (side scatter shift, at 10 µM) 8.6%.

For `CCCS(=O)(=O)N1CCCC(C(=O)NCCCN2CCN(c3ccccc3F)CC2)C1` (stereo unspecified), the side scatter shift is 35.5% (inactive) (at 100 µM) and 5.95% (side scatter shift, at 10 µM).

With `Nc1cccc2cnccc12`, the side scatter shift was 4.1% (inactive) (at 100 µM) and 6.95% (side scatter shift, at 10 µM).

With `Cc1ccccc1-c1nc(CN2CCC(C(=O)O)CC2)c(C)o1`, the side scatter shift by setting is: (at 100 µM) 3.7% (inactive); (side scatter shift, at 10 µM) 1.25%.

Turning to `COCCn1cc(C(=O)N2CCCC(C)C2)c2c3ccccc3n(C)c2c1=O` (stereo unspecified), the side scatter shift by setting is: (at 100 µM) 22.8% (inactive); (side scatter shift, at 10 µM) 3.2%.

For `COc1cccc(-c2cc(C(=O)N3CCCc4ccccc43)no2)c1`, the side scatter shift is, setting by setting: (at 100 µM) 22.2% (inactive); (side scatter shift, at 10 µM) 1.8%.

On to `CN(CCNC(=O)C1CC(=O)N(c2ccc(F)c(Cl)c2)C1)Cc1ccccc1` (stereo unspecified), for which the side scatter shift is 62% (active) (at 100 µM) and 3.65% (side scatter shift, at 10 µM).

For `CCn1c(=O)cc(OCC(=O)NCCCN2CCN(c3cccc(Cl)c3)CC2)c2ccccc21`, the side scatter shift reads like this: (at 100 µM) 40% (inactive); (side scatter shift, at 10 µM) 18.3%.

As to `CCn1c(=O)cc(SCC(=O)NCCN2CCN(Cc3ccccc3)CC2)c2ccccc21`, the side scatter shift runs as follows: (at 100 µM) 70.2% (active); (side scatter shift, at 10 µM) 6.85%.

Regarding `CCCCOC(=O)CSc1nc2c(cc1C#N)C(=O)CC(C)(C)C2`, the side scatter shift runs as follows: (at 100 µM) 16.3% (inactive); (side scatter shift, at 10 µM) 5.85%.

Consider `COCCn1c(=O)[nH]c2cc(C(=O)NCCCN3CCN(c4ccc(F)cc4)CC3)ccc2c1=O`, for which the side scatter shift is 37.9% (inactive) (at 100 µM) and 6.5% (side scatter shift, at 10 µM).

Regarding `Cc1oc(-c2ccccc2F)nc1CN1CCC(C(=O)NCc2ccco2)CC1`, the side scatter shift is 23.3% (inactive) (at 100 µM) and 3% (side scatter shift, at 10 µM).

Regarding `O=C(Cc1coc(-c2ccc(F)cc2)n1)N1CCOCC1`, the side scatter shift (at 100 µM) was 9.7% (inactive) and the side scatter shift (side scatter shift, at 10 µM) amounted to 2.15%.

Regarding `CC(C)(O)c1cn(-c2nonc2N)nn1`, the side scatter shift was 10.4% (inactive) (at 100 µM) and 5.4% (side scatter shift, at 10 µM).

Take `N#C/C(=C\c1ccc(O)c(O)c1)C(=O)NCCCc1ccccc1`: the side scatter shift was 28.9% (inactive) (at 100 µM) and 7.05% (side scatter shift, at 10 µM).

For the compound `Cc1ccc(Cn2ccc(NC(=O)c3cc(-c4ccc(Br)cc4)on3)n2)cc1`, the side scatter shift (at 100 µM) is 23% (inactive) and the side scatter shift (side scatter shift, at 10 µM) turned out to be 10.6%.

Turning to `Oc1c(CN2CCCCC2)cc(COCc2ccccc2)c2cccnc12`, the side scatter shift runs as follows: (at 100 µM) 5.7% (active); (side scatter shift, at 10 µM) 51.2%.

Consider `CCOc1ccc(-n2cc(C(=O)N3CCC(C)CC3)c3cc(OC)c(OC)cc3c2=O)cc1`, for which the side scatter shift by setting is: (at 100 µM) 16.3% (inactive); (side scatter shift, at 10 µM) 18.7%.

For the compound `Cc1noc(C)c1S(=O)(=O)N1CCC(C(=O)NCCN2CCC(C)CC2)CC1`, the side scatter shift by setting is: (at 100 µM) 12.7% (inactive); (side scatter shift, at 10 µM) 4.95%.

Consider `COc1ccc2c(c1)CCc1c(C(=O)Nc3cc(C)n(Cc4ccc(Cl)cc4)n3)noc1-2`, for which the side scatter shift is, setting by setting: (at 100 µM) 37.2% (inactive); (side scatter shift, at 10 µM) 7.45%.

With `Cc1ccc(-n2nc3cc(Cl)c(NC(=O)c4ccco4)cc3n2)cc1`, the side scatter shift (at 100 µM) was 20.7% (inactive) and the side scatter shift (side scatter shift, at 10 µM) amounted to 2.8%.

For `CCOC(=O)c1ccc(-c2n[nH]c(=O)c3ccccc23)cc1`, the side scatter shift is 10.7% (inactive) (at 100 µM) and 3.3% (side scatter shift, at 10 µM).

Consider `Cc1oc(-c2ccc(Cl)cc2)nc1CN1CCC(C(=O)NCCCN2CCOCC2)CC1`, for which the side scatter shift runs as follows: (at 100 µM) 41.7% (inactive); (side scatter shift, at 10 µM) 27.7%.

As to `Cc1oc(-c2ccccc2F)nc1CN1CCC(C(=O)NCc2cccs2)CC1`, the side scatter shift (at 100 µM) is 39.3% (inactive) and the side scatter shift (side scatter shift, at 10 µM) is 6.3%.

Consider `COc1ccc(-c2cc(C(F)(F)F)nc(N3CCN(Cc4ccccc4)CC3)n2)cc1OC`, for which the side scatter shift was 51.3% (active) (at 100 µM) and 5.3% (side scatter shift, at 10 µM).

In the case of `O=C(CCCCCn1c(=O)[nH]c2ccccc2c1=O)NCCCN1CCN(c2ccccc2F)CC1`, the side scatter shift (at 100 µM) is 27.8% (inactive) and the side scatter shift (side scatter shift, at 10 µM) worked out at 3%.

Consider `CCOc1ccccc1NC(=O)CCC(=O)O`, for which the side scatter shift is 6.7% (inactive) (at 100 µM) and 6.85% (side scatter shift, at 10 µM).

For the compound `Cc1cc(=O)n2nc(N3CCCC3C(=O)NCc3ccccn3)sc2n1` (stereo unspecified), the side scatter shift runs as follows: (at 100 µM) 4% (inactive); (side scatter shift, at 10 µM) 7.1%.

For the compound `COc1ccc(N2CCN(CCCNC(=O)CCCn3c(=O)[nH]c4ccsc4c3=O)CC2)cc1`, the side scatter shift reads like this: (at 100 µM) 7.7% (inactive); (side scatter shift, at 10 µM) 20.6%.
